Compound activity deposited in PubChem by National Center for Advancing Translational Sciences (NCATS).
Compounds with a hit are over-represented: about 14% of the library has one in this group of screens.
HCV inh: inhibitors of hepatitis C virus infection; Huh7.5.1 HCVcc-Cre infection, luciferase reporter, 44 h; Potency, µM (doses to about 41.8 µM), without a hit: at the top dose activity change, negative = inhibition, most hits filed as inhibitors; 340,000 tested, 3.4% active; AID 651820; also: potency is read from the fitted curve at half-maximal effect
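Cells seeded at 1,000/well and cultured 4 h, then compounds added followed by HCVcc-Cre virus (~0.5 moi). After 44 h further culture, luciferase substrate was added, plates held 15 min at room temperature, and luminescence read for 15 sec.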
HCMV antiviral: inhibitors of human cytomegalovirus | AID 1259415 | HFF cells, HCMV-luciferase reporter, 72 h; active compounds read low | 410,000 tested, 4.5% active | activity change, negative = inhibition, % at 57.5 µM; in the data active = activity change below about -60%; inconclusive = no clear call, values can overlap the other calls; inactive = above about -39%
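Human foreskin fibroblasts infected with luciferase-reporter HCMV at MOI 1 PFU/cell, compounds at two doses. Luciferase measured 72 h post infection; normalized to buffer-only basal and Salinomycin (10uM) controls.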
Pf growth 48h: P. falciparum growth inhibition at 48 hours (one generation); Potency, µM (titrated, usually from 28.7 µM), inactives show at the top dose activity change, negative = inhibition, usual class: inhibitors; P. falciparum luciferase growth in erythrocytes, 48 h; AID 504832; 310,000 tested, 5.9% active; also: potency is read from the fitted curve at half-maximal effect
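Here the parasites carry a stable luciferase gene and grow inside erythrocytes in Albumax-based RPMI medium with compound for one erythrocytic cycle. Activity is scored as loss of luminescent signal.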
MARV entry inh: inhibitors of Marburg virus binding or cell entry. Potency, µM (doses to about 37.8 µM), inactives show top-dose activity change, negative = inhibition, hits mostly inhibitors. AID 540276. Marburg virus pseudotyped entry inhibition, cell reporter. 300,000 tested, 1.8% active; calls by dose curve; tested in HEK293 cells; also: potency is read from the fitted curve at half-maximal effect
Pf growth 96h: P. falciparum growth inhibition at 96 hour, primary screen for plastid delayed-death inhibitors; P. falciparum luciferase reporter growth, 96 h; Potency, µM (series often up to 28.7 µM), for the others: at the top dose activity change, negative = inhibition, actives largely listed as inhibitors; 320,000 tested, 6.9% active; also: potency is read from the fitted curve at half-maximal effect
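Two-generation exposure (96 h) targets delayed-death phenotype. Reporter parasites carrying integrated firefly luciferase, in red cells at 2% hematocrit and 0.05% parasitemia final, kept at 37 C, 5% CO2; luminescence loss indicates inhibition.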
LASV entry inh: inhibitors of Lassa virus binding or cell entry. Lassa virus pseudotype entry inhibition, cell reporter. Potency, µM (doses to about 37.9 µM), for inactives: at the highest dose activity change, negative = inhibition, actives largely listed as inhibitors. 300,000 tested, 1.2% active. AID 540256; calls by dose curve; tested in HEK293 cells; also: potency is read from the fitted curve at half-maximal effect; nearly all actives have a fitted effect of over 50% in size
An asterisk follows results filed as active; ? = inconclusive; nt = no result shown; [ ] = another dose, or the depositor's remark. Unless noted, calls follow the shape of the dose curve; as a rule, active = well fitted inhibition curve with a large enough effect; inconclusive = small, poorly fitted or top-dose-only effect, or another doubt; inactive = no such curve, though single readings can be large or run the other way. % is scaled to controls: 0 for no effect and ±100 for the full control effect.

SMILES	HCV inh	HCMV antiviral	Pf growth 48h	MARV entry inh	Pf growth 96h	LASV entry inh
O=S(=O)(c1ccc(F)cc1)N1CCN(c2nc(-c3cccnc3)nc3ccccc23)CC1	?	2	9.3µM*	?	10µM*	?
Cc1cccn2c(=O)c(/C=C(\C#N)C(=O)NCc3ccco3)c(N3CCCCC3)nc12	1%	?	?	-11%	2.9µM*	1%
COc1ccc(C2C(C(=O)OCC3CCCO3)=C(C)NC3=C2C(=O)CC(c2ccco2)C3)cc1O (stereo not drawn)	-5%	17	?	13%	10µM*	-11%
CCN(CCO)c1ccc(Nc2cc(-c3ccc(-c4ccccc4)cc3)ncn2)cc1	nt	-8	nt	nt	nt	nt
Cc1ccc(/C=c2\sc3nc(-c4ccccc4Br)nn3c2=O)o1	2%	16	4%	3%	12µM*	4%
CCOC(=O)c1ccc(NC(=O)C2CCCO2)cc1 (stereo not drawn)	27%	21	62%	1%	-2%	23%
c1coc(-c2cc3nc(NCc4ccc5c(c4)OCO5)ccn3n2)c1	nt	20	nt	nt	nt	nt
COc1ccccc1NS(=O)(=O)c1cc(NC(=O)c2cccs2)ccc1N1CCCCC1	7%	-37	?	5.8µM*	3.7µM*	?
COc1ccc(NC(=O)N(Cc2cc3cc(OC)c(OC)cc3[nH]c2=O)CC2CCCO2)cc1 (stereo not drawn)	5%	8	?	nt	18%	nt
CC(=O)NCCC(=O)Nc1cc(S(=O)(=O)N2CCOCC2)ccc1N1CCCC1	10%	-14	12µM*	-11%	0%	18%
CCOC(=O)N1CCN(C(=O)c2ccc3c(c2)N(Cc2cccc(Cl)c2)C(=O)c2ccccc2S3=O)CC1 (stereo not drawn)	18µM*	?	7.4µM*	nt	19%	?
Cc1c(C(=O)NCc2ccccc2C(F)(F)F)sc(=O)n1Cc1ccc(Cl)c(Cl)c1	nt	-31	nt	nt	nt	nt
COCCNC(=O)C1(C)CCN(C(=O)c2cc(C)nn2C(C)(C)C)C1 (stereo not drawn)	nt	-16	nt	nt	nt	nt
CCCCCCC(=O)Nc1cc2nc3c(nc2cc1C)c(=O)n(C)c(=O)n3C	nt	15	nt	1%[46.1 µM]	nt	2%[46.1 µM]
CCN(C(=O)Cn1c(=O)n(CC2CCC(C(=O)NC)CC2)c(=O)c2sccc21)c1ccccc1 (stereo not drawn)	nt	2	nt	nt	nt	5%[46.1 µM]
C[C@H]1[C@H](O)[C@@H](N=[N+]=[N-])CCO[C@H]1c1ccccc1	nt	nt	nt	-12%[14.2 µM]	nt	nt
COc1ccc(Nc2c3c(nc4ccc(NC(=O)c5ccc(F)cc5)cc24)CCCC3)cc1OC	nt	-39	nt	?	nt	-26%[46.1 µM]
Cc1oc2ncn(C)c(=O)c2c1C(=O)N1CCN(c2ccccc2)CC1	nt	0	nt	14%[46.1 µM]	nt	7%[46.1 µM]
COc1cc(NS(=O)(=O)c2ccc3c(c2)CCN3S(C)(=O)=O)cc(OC)c1	nt	?	nt	nt	nt	-21%[46.1 µM]
CCc1cccc(NC(=O)Cn2c(C(=O)OC)cc3occc32)c1	nt	20	nt	-1%[46.1 µM]	nt	nt
Cc1cc(C)n(C(=O)CNC(=O)c2ccc3c(c2)OCCO3)n1	1%	-12	24%	2%	1.9µM*	23%
Cc1ccc(CNC(=O)CSc2nc3n[nH]c(C)c3c(=N)n2-c2ccccc2Cl)cc1	nt	-4	nt	nt	nt	5%[46.1 µM]
Cn1c(=O)c2c(nc(CN3CCN(C(c4ccccc4)c4ccccc4)CC3)n2CCCO)n(C)c1=O	-3%	-11	2.9µM*	?	-5%	?
CC(=O)NC(c1cccc([N+](=O)[O-])c1)c1ccc2cccnc2c1O (stereo not drawn)	1.8µM*	-102*	-62%	?	346%	?
COc1cc(NC(=O)CN2c3cccc4cccc(c34)S2(=O)=O)cc(OC)c1OC	11µM*	-25	13%	?	?	-3%
Cc1ccc2c(c1)C(C1(O)C(=O)N(Cc3ccccc3)c3ccccc31)C(=O)N2C (stereo not drawn)	nt	3	nt	nt	nt	nt
CCN1CCN(C(=O)c2ccc3c(c2)N(Cc2cccc(Cl)c2)C(=O)c2ccccc2S3=O)CC1 (stereo not drawn)	nt	?	nt	nt	nt	-2%[46.1 µM]
CCN1CCN(c2ccc(S(=O)(=O)N3CCCCC3)cc2NC(=O)COc2cc(C)ccc2Cl)CC1	?	nt	12µM*	?	1.9µM*	?
COc1ccc(C2c3ccc4ccccc4c3Oc3ncn(CCN4CCOCC4)c(=N)c32)cc1 (stereo not drawn)	?	?	12µM*	?	6.6µM*	10%
